# Screens as filed in PubChem BioAssay.
# The list is not random: actives were taken first. Their share in the collection is about 7.3%.
# Rab9 promoter act: activates the Rab9 promoter; Huh7 Rab9 promoter-luciferase reporter, luminescence, 24 h; Potency, µM (top dose mostly 9.22 µM), usual class: activators; 320,000 compounds, 2.8% hits; further: nearly all actives have a fitted effect of over 60% in size
#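 Cells were plated at 1500 per well in reduced-serum medium with 10% FBS and left 2 h. Compound in DMSO was then added for 24 h at 37 °C. Reporter signal was read by luminescence after 10 min with luciferase detection reagent.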
# ELG1 genotox: induces genotoxicity in HEK293T cells with luciferase-tagged ELG1; HEK293T ELG1-luciferase reporter, luminescence, 16 h; Potency, µM (doses to about 46 µM), most hits filed as activators; 330,000 compounds, 1.3% hits; AID 504466; further: nearly all actives have a fitted effect of over 60% in size
#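 Screening used a luciferase reporter fused to human ELG1 in HEK293T cells. Luminescence was read on a CCD plate imager after 16 hr exposure and 30 min ONE-Glo incubation.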
# NPC1 prom act: activators of NPC1 promoter | Huh7 NPC1 promoter luciferase reporter, 24 h | Potency, µM (series often up to 9.22 µM), hits mostly activators | 320,000 compounds, 2.4% hits; further: nearly all actives have a fitted effect of over 60% in size
#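 Compounds in DMSO were transferred onto Huh7 NPC1-luciferase reporter cells pre-incubated 2 h; after 24 h at 37 °C, Amplite reagent was dispensed and luminescence recorded 10 min later.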
# FLuc modulator: inhibits or activates purified firefly luciferase, miR-21 counter-screen; P08659; purified FLuc, Km substrates, luminescence inhibition; Potency, µM (doses to about 57.5 µM), actives largely listed as inhibitors; 360,000 compounds, 6.9% hits; further: nearly all actives have a fitted effect of over 55% in size
# Target sequence (P08659 whole entry, looked up): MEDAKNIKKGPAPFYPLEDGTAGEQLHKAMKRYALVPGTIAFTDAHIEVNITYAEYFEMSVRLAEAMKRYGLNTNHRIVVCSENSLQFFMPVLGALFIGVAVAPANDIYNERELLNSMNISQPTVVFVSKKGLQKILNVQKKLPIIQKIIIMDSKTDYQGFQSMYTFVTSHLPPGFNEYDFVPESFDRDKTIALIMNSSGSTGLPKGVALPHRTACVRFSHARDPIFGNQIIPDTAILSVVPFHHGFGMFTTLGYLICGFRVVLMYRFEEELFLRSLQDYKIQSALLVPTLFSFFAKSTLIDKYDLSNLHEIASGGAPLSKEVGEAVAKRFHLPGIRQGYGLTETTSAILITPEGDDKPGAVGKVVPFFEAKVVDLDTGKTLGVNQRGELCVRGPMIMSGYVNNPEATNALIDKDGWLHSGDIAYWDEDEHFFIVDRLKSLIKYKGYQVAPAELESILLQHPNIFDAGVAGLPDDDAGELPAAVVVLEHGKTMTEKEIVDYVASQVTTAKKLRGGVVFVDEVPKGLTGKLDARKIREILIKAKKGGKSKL
#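 Biochemical qHTS of compounds, final roughly 60 µM downward over six points, against 10 nM purified firefly luciferase using Km concentrations of substrates (10 uM D-luciferin, 10 uM ATP) in Tris acetate pH 7.5 buffer; luminescence output.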
# SMN2 splice enh: enhancers of SMN2 splice variant expression; HEK293 SMN2-luciferase splicing reporter, luminescence, 30-36 h; Potency, µM (titrated, usually from 46.1 µM), actives largely listed as activators; 210,000 compounds, 2.8% hits; AID 1458; further: nearly all actives have a fitted effect of over 55% in size
#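 HEK293 cells carry an SMN2 […]–luciferase reporter in which exon 7 inclusion puts luciferase in frame. Cells were plated 10-12 h before compound addition, then incubated 30-36 h at 37C. ONE-Glo luminescence was read; sodium butyrate at 4.5 mM final served as control.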
# Luc counter: blocks Kinase-Glo luciferase, a counter-screen artifact; Kinase-Glo luciferase, ATP luminescence, 8 min; AID 1379; Q27757; 200,000 compounds, 0.28% hits; Potency, µM (doses to about 38.3 µM), actives largely listed as inhibitors; further: nearly all actives have a fitted effect of over 60% in size
#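 Compound is pinned into ATP-containing buffer (10 uM ATP, imidazole pH 7.2, 7 mM MgCl2). Kinase-Glo luciferase reagent is then added. Light output is recorded following an 8-min room-temperature incubation.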
# Numbers stand for hits; n = inactive; u = inconclusive; x = no result shown; [ ] = remark or other dose. The call rests on the fitted dose curve; in most records, active means well fitted curve in the direction sought with a large enough effect; inconclusive means small, poorly fitted or top-dose-only effect, or another doubt; inactive means no such curve, though single readings can be large; an effect the other way counts as inactive or inconclusive.
SMILES,Rab9 promoter act,ELG1 genotox,NPC1 prom act,FLuc modulator,SMN2 splice enh,Luc counter
Cc1ccc(-c2noc(-c3ccccc3NC(=O)C3CC(=O)N(c4ccc(C)cc4)C3)n2)cc1 (configuration not stated),x,x,x,n,x,x
COc1ccc(-c2cnn3c(C)cc(C)nc23)cc1OC,x,x,x,n,x,x
Cc1ccccc1NC(=O)Nc1nnc(N2CCCCCC2)s1,x,x,x,n,x,x
C[C@]1(c2ccccc2)O[C@@H]2C[C@@H]3[C@@H]4CCC5=CC(=O)C=C[C@@]5(C)[C@]4(F)[C@H](O)C[C@]3(C)[C@@]2(C(=O)CO)O1,x,x,x,x,n[9.22 µM],n[7.66 µM]
CCSc1nn(CC(=O)Nc2cccc(CC)c2)c(N)c1S(=O)(=O)c1ccccc1,x,x,x,n,x,x
CC(=O)Oc1ccc2c(=O)c(-c3nc4ccccc4s3)coc2c1,1.26µM,u,1.26µM,1.07µM,12.6µM,10µM
COc1ccccc1C(=O)NNC(=O)c1ccc(F)cc1,u,u,n,u,11µM,n
CCc1nnc(NC(=O)C2CCCCC2)s1,n,n,n,n,n,n
CC(=O)C(C)Oc1ccc2c3c(c(=O)oc2c1)CCCC3 (configuration not stated),n,u,n,15µM,n,n
CC(=O)Oc1ccc(C(=O)Cc2ccccn2)c(O)c1,n,n,n,17µM,n,n
O=C(/C=C/c1ccccc1[N+](=O)[O-])c1ccc(F)cc1,n,u,n,13µM,n,n
COc1cc(C(=O)O)c2ccccc2n1,n,n,n,n,x,n
O=C(CCC1CCCCC1)Nc1ccccc1O,u,10.3µM,u,21.3µM,u,n
CCOc1ccc(OCCn2nnc3ccccc3c2=O)cc1,2.82µM,18.3µM,3.55µM,13.5µM,15.8µM,n
CCc1ccc(S(=O)(=O)c2nnn3c2nc(NC2CCCCCC2)c2sccc23)cc1,x,x,x,n,x,x
CCS(=O)(=O)C1=NSC2=NC(=O)/C(=C\c3ccc(OC(=O)c4ccco4)c(OC)c3)C(=N)N21,n,n,n,21µM,x,x
Cc1ccc(C(=O)/C=C/c2ccco2)c(O)c1,n,u,n,9.5µM,n,n
CCOC(=O)c1cccc(NC(=O)C(C)n2nc(C)c3c(C)n(-c4ccccc4)nc3c2=O)c1 (configuration not stated),x,x,x,n,x,x
CCOC(=O)CCCNC(=O)N1CCc2nc(-c3ccc(OC)cc3C)c3c(c2C1)CO[C@@H](c1ccccc1)C3,x,x,x,x,n[9.22 µM],n[7.66 µM]
O=c1[nH]c(=O)n(C2CCCO2)cc1Br (configuration not stated),n,n,n,n,35µM,n
Cc1nc2ccccc2nc1OCc1ccccc1,n,n,n,u,n,n
N/C(=N\OC(=O)c1ccc([N+](=O)[O-])cc1)c1cccnc1,n,u,n,2.69µM,x,x
Cc1c(C(=O)N(C)C)sc2nc(-c3ccccn3)[nH]c(=O)c12,u,u,n,u,n,n
O=C(CSc1nc2ccccc2s1)N1CCN(C(=O)c2ccco2)CC1,n,n,n,n,n,n
O=C(Cc1ccc([N+](=O)[O-])cc1)NCc1ccccc1Cl,n,n,n,n,n,n
SMILES,Rab9 promoter act,ELG1 genotox,NPC1 prom act,FLuc modulator,SMN2 splice enh,Luc counter
CCOC(=O)Cc1cc(=O)n(-c2nc3ccccc3s2)[nH]1,n,n,n,24µM,n,n
COc1cccc(NC(=O)c2sc3nc(C)c(C(=O)Nc4ccc(C)cc4C)c(-c4ccc(Br)cc4)c3c2N)c1,x,x,x,n,13µM,x
Cc1nc(NCc2cccnc2)c2c3c(sc2n1)CC(C)CC3 (configuration not stated),n,n,n,24µM,n,n
Cc1cccc(N/N=C2/COC(C)(C)CC2=O)c1,3.2µM,u,3.2µM,8.5µM,18µM,n
O=C(O)c1cccc([N+](=O)[O-])c1C(=O)Nc1nc2ccccc2s1,n,n,n,n,n,n
O=C(Nc1cc(-c2ccccc2)cs1)c1ccco1,3.5µM,16µM,u,7.6µM,x,x
Cc1ccc(CSc2ncc(Cl)c(C(=O)Oc3ccc(F)cc3)n2)cc1,x,x,x,n,n,x
Cc1ccc2nc(NC(=O)c3ccc(Br)o3)sc2c1,1.1µM,u,1.4µM,1.3µM,x,x
O=S(=O)(c1ccc(F)cc1)N(CC(O)Cn1c2ccccc2c2ccccc21)c1ccccc1 (configuration not stated),x,x,x,n,n,x
Cc1ccccc1C(=O)NNC(=O)C12CC3CC(CC(C3)C1)C2,n,n,n,n,n,n
